Bioassay records from PubChem BioAssay.
SW480 rerep – inducers of DNA re-replication in SW480 colon cancer cells; SW480 DNA re-replication, Hoechst DNA content imaging, 48 h; Potency, µM (titrated, usually from 46.1 µM), inactives show at the top dose re-replication activation, usual class: activators; 340,000 tested, 1.8% active; further: % of control where 0% means no effect; nearly all actives have a fitted effect of over 55% in size
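Readout is total intensity of Hoechst-stained nuclei, excited at 405 nm and collected at 500-530 nm. Compound treatment lasted 48 hr at 37 C in 5% CO2 before staining.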
KB-3-1 tox – kills parental KB-3-1 adenocarcinoma cells; Potency, µM (series often up to 46.1 µM), usual class: cytotoxic; 400,000 tested, 1.4% active; KB-3-1 viability, CellTiter-Glo ATP luminescence, 72 h; AID 1347075; further: on the % scale 0 is the no-effect control and ±100 the full control effect; nearly all actives have a fitted effect of over 60% in size
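Multi-concentration cytotoxicity screen in KB-3-1 cells grown in DMEM lacking phenol red with 10% FBS. After 72 h at 37 °C with compound, ATP-dependent luminescence was recorded.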
HT1080 IDH1KD tx – toxicity to HT-1080 IDH1 knockdown cells (counter line). HT-1080 IDH1 knockdown viability, ATP luminescence, 48 h. Potency, µM (top dose mostly 46.1 µM), for the others: at the highest dose activity, negative = toxicity, most hits filed as cytotoxic. 360,000 tested, 2% active. AID 686971;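 further: 0% = DMSO wells and -100% = cell-free medium wells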
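HT-1080-IDH1KD cells (IDH1 knocked down), 750/well in RPMI with 5% FBS, treated with compound 48 h at 37 degrees C. Viability by CellTiter-Glo luminescence, normalised to DMSO and no-cell wells; concentration-response curves classed.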
HT1080-NT tox – kills 2HG-producing HT-1080-NT fibrosarcoma cells; HT-1080-NT fibrosarcoma viability, CellTiter-Glo ATP luminescence, 48 h; Potency, µM (doses to about 46.1 µM), for inactives: at the highest dose activity, negative = less viability, most hits filed as cytotoxic; 360,000 tested, 1.6% active; AID 686970;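 further: NT is the 2HG producing partner of a matched IDH1 knockdown line; 0% = DMSO-treated cells and -100% = media-only wells without cells; nearly all actives have a fitted effect of over 55% in size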
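HT-1080-NT fibrosarcoma cells (2HG-overproducing), 750 cells/well in RPMI with 5% FBS, dosed after 2 h and incubated 48 h at 37C. CellTiter-Glo luminescence normalized to DMSO and no-cell wells; concentration-response curves fitted and classed.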
KB-V1 MDR tox – kills drug-selected multidrug resistant KB-V1 cells | 400,000 tested, 3.4% active | KB-V1 MDR cells viability, CellTiter-Glo, 72 h | Potency, µM (series often up to 46.1 µM), hits mostly cytotoxic | AID 1347076; further: on the % scale 0 is the no-effect control and ±100 the full control effect; nearly all actives have a fitted effect of over 60% in size
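In this primary screen, KB-V1 cells overexpressing P-gp are incubated with library compounds (lowest to highest concentration) for 72 h at 37 degrees C before a luminescent ATP viability read.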
MCF10A rereplic – DNA re-replication induction in MCF 10a cells. AID 624296. Potency, µM (highest dose often 46.1 µM), for the others: at the highest dose activity, positive = re-replication, actives largely listed as activators. MCF 10A DNA re-replication, Hoechst nuclear intensity, 48 h. 350,000 tested, 2.9% active; further: % of control where 0% means no effect; nearly all actives have a fitted effect of over 50% in size
An asterisk follows results filed as active; i = inactive; ? = inconclusive; nt = not tested or not shown; ! = not confirmed by another sample; [ ] = another dose, or the depositor's remark. The list is not random: actives were taken first. Their share in the collection is about 7.9%. The call rests on the fitted dose curve; in most records, active means well fitted curve in the direction sought with a large enough effect; inconclusive means small, poorly fitted or top-dose-only effect, or another doubt; inactive means no such curve, though single readings can be large; an effect the other way counts as inactive or inconclusive. Potency means the concentration at half of the fitted maximal effect.

SMILES	SW480 rerep	KB-3-1 tox	HT1080 IDH1KD tx	HT1080-NT tox	KB-V1 MDR tox	MCF10A rereplic
N=c1ccn(Cc2ccccc2Cl)cc1	2.0%	?	-16.5%	-0.5%	?	4.0%
Cc1c(Cl)cccc1NC(=O)Cn1nc(C)c2sc3ccccc3c2c1=O	nt	i	nt	nt	i	nt
CC(=O)c1c(CSc2ccccc2)oc2ccc(O)c(CN(C)C)c12	13µM*	i	?	?	i	?
COc1ccccc1NC(=O)CC(c1ccc(OC(C)C)cc1)c1ccccc1OC (stereo not given)	?	i	6.7%	10.0%	4.61µM*	?
Cc1noc(/C=C/N(C)C)c1S(=O)(=O)N1CCCC(C(=O)NCc2ccc(Cl)cc2)C1 (stereo not given)	1.6%	i	?	-1.6%	?	?
CCCCOCCCNC(=S)Nc1ccc(S(=O)(=O)N2CCOCC2)cc1	63.2%	?	-0.4%	-11.7%	18.4µM*	19.5%
CC(C)[C@H](NS(=O)(=O)c1ccccc1)C(=O)Nc1ccccc1N1CCOCC1	-2.1%	i	3.4%	2.1%	8.2µM*	1.8%
O=C(CCN1C(=O)c2ccccc2C1=O)Oc1ccc2ccccc2c1	-1.5%	i	-1.7%	-2.5%	i	-1.0%
COc1ccccc1N1CCN(S(=O)(=O)c2c(C)sc3ncn(CC(=O)Nc4ccc(C)cc4Br)c(=O)c23)CC1	nt	i	nt	nt	?	nt
O=C(Nc1nnc(-c2ccccc2)o1)c1cc(Cl)sc1Cl	-11.3%	?	-0.1%	14.2%	i	?
Cc1cc(C)n2nc(SCc3nnc(SCc4ccccc4)s3)nc2n1	-1.0%	i	-7.7%	0.4%	13µM*	-0.8%
Cc1cc(C)n(C(C)CC(=O)NCc2ccc(N(C)C)cc2)n1 (stereo not given)	nt	i	nt	nt	i	nt
O=C1CCN2C=Nc3cccc4ccc1c2c34	19.9%	?	-19.3%	-24.3%	11.6µM*	13.4%
COc1ccccc1/C=N/NC(=O)c1nnn(-c2nonc2N)c1-c1ccccc1	1.6%	i	0.2%	-1.3%	i	2.4%
O=C(/C(=C/O)N=Nc1ccccc1)c1cccs1	2.7%	i	?	16.4µM*	i	13.2%
CC1CCN(c2nc3ccccc3nc2C(C#N)C(=O)OC2CCCCC2)CC1 (stereo not given)	-6.5%	i	0.6%	7.5%	i	-2.1%
COc1cc2c3nnc(-c4ccc(F)cc4)c-3cn(Cc3cccc(C)c3)c2cc1OC	20.6µM*	?	-7.3%	-11.0%	i	?
Cn1c(=O)c2c(c3ccccc31)OC(=O)CC2c1cccc(F)c1 (stereo not given)	nt	i	nt	nt	i	nt
Cc1ccc(CNC(=O)CN2Cc3ccccc3C2=O)cc1	nt	i	nt	nt	i	nt
CCn1cc(S(=O)(=O)c2ccc(Cl)cc2)c(=O)c2cc(OC)ccc21	-6.7%	i	0.1%	24.5%	14.6µM*	4.5%
CC(=O)CSc1cc(C)nc2c(-c3ccccc3)c(C)nn12	-2.1%	?	11.7%	20.4%	?	6.6%
CCCc1nn(C)c(C(=O)Nc2cccc(CC)c2)c1Cl	-11.6%	i	-14.0%	-2.0%	18.4µM*	?
CCOC(=O)C(Nc1ccc2ccccc2c1)C(=O)OCC	13µM*	i	6.7%	-3.7%	i	4.61µM*
CNc1cc(CS(=O)c2ccccc2)nc(-c2ccccc2)n1 (stereo not given)	-1.3%	i	14.0%	16.6%	i	6.3%
O=C(/C=C/c1ccc(S(=O)(=O)N2CCOCC2)cc1)Nc1cc(F)ccc1F	-9.1%	i	-4.1%	?	i	?
SMILES	SW480 rerep	KB-3-1 tox	HT1080 IDH1KD tx	HT1080-NT tox	KB-V1 MDR tox	MCF10A rereplic
CC(C)(C)c1ccc(/C=N/Nc2ccc(C(=O)O)cc2)cc1	15.7%	i	-3.1%	-3.8%	i	?
CCNC(=O)C1(C)CCN1CCS(=O)(=O)c1ccc(C)cc1 (stereo not given)	nt	i	?	7.9%	i	nt
O=C1NC2(CCCCC2)NN1c1ccccc1	-0.7%[9.22 µM]	i	5.17µM*	?	i	10.3%
CS(=O)(=O)c1ccc(C(=O)OCC(=O)N2CCCC2)cc1[N+](=O)[O-]	nt	i	nt	nt	i	nt
O=C(NC1CCCC1)c1nc(-c2c(F)cccc2F)oc1-c1ccccc1	nt	i	-22.6%	-7.6%	?	nt
COc1cccc(-c2nnc(NC(=O)c3ccc(Cl)s3)o2)c1	24.9%	?	-24.8%	1.6%	i	6.51µM*
Cc1ccc(CNC(=O)C2CCCN(S(=O)(=O)c3c(C)noc3/C=C/N(C)C)C2)cc1 (stereo not given)	15.6%	i	-0.6%	1.4%	i	14.6µM*
Oc1ccccc1-c1nc2c3ccccc3c3ccccc3c2[nH]1	?	i	?	?	i	18.4µM*
N#Cc1c(N)n(C2OC(CO)C(O)C2O)c2ncnc(N)c12 (stereo not given)	?	0.231µM*	0.517µM*	1.3µM*	0.206µM*	0.231µM*
CCOC(=O)[C@]12CCC=C1N(Cc1cccc3ccccc13)C(=O)[C@H](CC(=O)NCc1ccc(OC)c(OC)c1)C2	nt	6.51µM*	?	?	?	nt
Cc1oc(-c2ccc(Cl)cc2)nc1CN1CCC(C(=O)NCCCN2CCOCC2)CC1	?	i	?	22.4µM*	i	0.0%
Cc1cc2nnc(SCc3ccc(F)cc3)n2c2ccccc12	nt	i	nt	nt	?	nt
COCCOC(=O)C1=C(C)OC(N)=C(C#N)C1c1cc2cccc(C)c2nc1Cl (stereo not given)	4.3%	i	?	-2.7%	i	23.1µM*
Cc1cccc(C(=O)NCc2nnc(SCC(=O)NC(C)c3ccccc3)n2C)c1 (stereo not given)	18.4µM*	i	2.6%	0.1%	i	-3.9%
Cc1cccc(OCCSc2nc3ccc(NC(=O)COc4ccccc4F)cc3s2)c1	nt	i	nt	nt	i	nt
CCCCN(CCCC)C(=O)c1cc(Cl)ccc1[N+](=O)[O-]	?	i	-6.1%	-5.7%	23.1µM*	12.7%
Cc1cccc(C)c1NC(=O)c1cc2sccc2n1Cc1ccc(F)cc1	nt	i	nt	nt	i	nt
COc1ccc(N2C(=O)C(CC(=O)O)S/C2=N\N=C\c2cccs2)cc1 (stereo not given)	-4.4%	i	18.0%	17.5%	i	3.2%
